The source of these data is PubChem BioAssay AID652104 (National Center for Advancing Translational Sciences (NCATS), 2013).

Structures are written as SMILES. Out of some 410,000 compounds screened, about 7,200 (1.8%) were called active. Not shown: some 7% with an inconclusive outcome. Only a selection was taken, and actives are over-represented in it overall. Values without a mark were called inactive. Calls follow the shape of the dose curve; as a rule, active = well fitted activation curve with a large enough effect; inconclusive = small, poorly fitted or top-dose-only effect, or another doubt; inactive = no such curve, though single readings can be large or run the other way.
Potency is read from the fitted curve at half-maximal effect.

A short description of the assay: qHTS of TDP-43 Inhibitors. Also: nearly all actives have a fitted effect of over 50% in size. As to growth rescue (activation): % of control where 0% means no effect. The note with it: TDP-43 expressing yeast growth rescue, BacTiter-Glo, 24 h; series mostly up to 46.1 µM; growth rescue (activation): at the top concentration. An outline of the steps: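 Luminescence from BacTiter-Glo reports growth of TDP-43-expressing yeast after 24 hr at 30 deg C with compound. Cells were raffinose-pregrown to mid-log, then seeded in galactose medium at OD600=0.02.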
(Quantitative high-throughput screening tests each substance at several concentrations.)
For `CCOCCCn1c(SCC(=O)Nc2ccc(CC)cc2)nc2ccccc2c1=O`, the “growth rescue (activation)” value is 8.55%.
As to `COc1ccc(Cl)cc1NC(=O)c1oc(C)nc1C`, the “growth rescue (activation)” value is -4.05%.
Regarding `O=C(c1ccc(N2CCOCC2)c([N+](=O)[O-])c1)N1CCN(c2ccccc2F)CC1`, the Potency is 14.1 µM (active).
Regarding `CCOc1ccc(CNCc2c(C(=O)O)c(C)n(Cc3cccc(OC)c3)c2C)cc1OC`, the “growth rescue (activation)” value was 20.8%.
Turning to `CCOc1ccc(/C=N/OCC(=O)NCc2cccs2)cc1`, the Potency is 11.2 µM (active).
For the compound `Cc1ccc(-c2cc(C(=O)Oc3ccccc3Cl)no2)cc1C`, the “growth rescue (activation)” value is 10.3%.
On to `CCOC1CCCCC1NS(=O)(=O)c1ccc(Cl)cc1` (stereo not drawn), for which the “growth rescue (activation)” value was -8.86%.
With `CCn1c(=S)[nH]c2sc3c(c2c1=O)CCCCC3`, the “growth rescue (activation)” value is 7.77%.
On the same count and under the same terms, the figure for `CC1CCN(Cc2nc(-c3ccc(Cl)cc3)no2)CC1` is -5.38%; for `COc1ccc(NC(=O)NC(C)c2c(-n3cccc3)sc(C)c2C)cc1OC` (stereo not drawn) it is 12.6%; for `CCCc1nc2c3ccccc3ccn2c1Cc1ccccc1C(F)(F)F` it is -67.8%.
The same measure, in the same setting: with `CCOc1cccc(CNC(=O)c2ccc(N3CCCC3)c(NC(=O)Nc3ccccc3CC)c2)c1` the figure was 14.4%.
Regarding `CC1CCCCN1Cc1c(O)ccc2c(=O)c(-c3cccc(Cl)c3)c(C(F)(F)F)oc12` (stereo not drawn), the “growth rescue (activation)” value was -6.15%.
Still for that read-out and setting: the figure for `CCCSc1ncc(Cl)c(C(=O)Nc2sc3c(c2C(=O)NCCOC)CCCC3)n1` is 24.9%.
On the same count and under the same terms, with `O=C(CSc1nc2c(c(=O)[nH]1)CN(Cc1ccc(F)cc1)CC2)Nc1ccccc1Cl` the figure was 14.4%.
Turning to `Cc1ccc(-c2c3c(=O)n(C)c(=O)n(C)c3cn2-n2cnnc2)cc1`, the “growth rescue (activation)” value was -8.21%.
Regarding `CCOC(=O)Cc1csc(SCC(=O)NC(C)C23CC4CC(CC(C4)C2)C3)n1` (stereo not drawn), the Potency is 22.4 µM (active).
On to `COc1ccc(CC(=O)NCCc2sc3nc(-c4ccc(OC)cc4)nn3c2C)cc1`, for which the “growth rescue (activation)” value is 17%.
Still for that read-out and setting: with `O=C(Nc1nc2c(s1)CCCC2)c1ccccc1F` the figure was 22.7%; with `O=C(Oc1ccccc1)Oc1ccc2c(c1)oc(=O)c1ccccc12`, 9.59%.
`COc1ccc(-c2nn(CC(=O)Nc3ccccc3F)c3c2cnc2ccc(F)cc23)cc1`: the “growth rescue (activation)” value is 0%.
As for `COc1ccc(CCNC(=O)c2ccc3c(c2)nc(C)n3-c2ccc(Br)cc2)cc1OC`, the “growth rescue (activation)” value is 11.1%.
As for `Cc1cccc(C(=O)N2c3nc(-c4ccco4)nn3C3(CCCCC3)[C@@H]3CCCC[C@@H]32)c1`, the “growth rescue (activation)” value was 14.2%.
The same measure, in the same setting: the figure for `CCOc1ccc(C2CC(=O)c3c([nH]c(C(=O)OCc4ccccc4)c3C)C2)cc1` (stereo not drawn) is 13.5%.
In the case of `COc1ccc(-c2cc3c(c4c2ccn4C)C2CCC3C2)cn1` (stereo not drawn), the Potency was 20 µM (active).
With `COc1ccc2c(c1)C(c1cccs1)=NNC(c1cccnc1)=N2`, the growth rescue (activation) was -15% [at 9.22 µM].
For the compound `CCCCC/C=C/C1=CC(=O)C[C@H](c2ccc(Cl)cc2)C1`, the “growth rescue (activation)” value was 15.5%.
Turning to `O=C(NCCc1ccccc1)c1ccc2c(c1)N(Cc1ccc(F)cc1)C(=O)c1ccccc1S2(=O)=O`, the “growth rescue (activation)” value was 3.53%.
For the compound `CCOC(=O)C1C(=O)C=C(c2ccc(OC)cc2)CC1c1ccco1` (stereo not drawn), the Potency is 11.2 µM (active).
Consider `COc1ccc(C2CC(=O)C=C(NCC3CCCO3)C2)cc1` (stereo not drawn), for which the “growth rescue (activation)” value was 3.96%.
Consider `COC(=O)CNC(c1ccccc1Cl)c1cc(Br)ccc1NC(=O)CCN1CCOCC1` (stereo not drawn), for which the Potency is 17.8 µM (active).
Take `CC(c1ccco1)N(C(=O)Nc1ccccc1)C1CCCCC1` (stereo not drawn): the “growth rescue (activation)” value was -8.75%.
Take `CC(NC(=S)Nc1ccccc1)C1COc2ccccc2O1` (stereo not drawn): the Potency was 12.6 µM (active).
For `CCOC(=O)c1cnc(SCC(=O)Nc2ccccc2C(=O)OC)nc1N`, the Potency was 22.4 µM (active).
Consider `Cc1ccc(CN2CCC(CNC(=O)c3cnn(-c4ccc(C)cc4)c3C3CCN(C(=O)OC(C)(C)C)CC3)CC2)cc1`, for which the “growth rescue (activation)” value was -10.7%.
In the case of `CC(Sc1oc(-c2ccco2)nc1S(=O)(=O)c1ccc(Br)cc1)c1ccccc1` (stereo not drawn), the “growth rescue (activation)” value was -9.35%.
As to `CC(C)c1ccc(NS(=O)(=O)c2ccc3[nH]cc(C(=O)NC4CCCC4)c(=O)c3c2)cc1`, the “growth rescue (activation)” value is 0%.
Take `O=C(c1cnn(-c2ccc(Cl)cc2)c1)c1ccccc1O`: the “growth rescue (activation)” value was -10.9%.
For `Cc1ccsc1CN(C(=O)c1oc2ccc(Br)cc2c1C)C1CCS(=O)(=O)C1` (stereo not drawn), the “growth rescue (activation)” value is 32.2%.
Same read-out and setting: with `Cc1ccccc1S(=O)(=O)NC(=O)C1(C)CCN1C(=O)Cc1ccc(Cl)cc1Cl` (stereo not drawn) the figure was 0%.
For the compound `O=C1c2ccccc2S(=O)(=O)N1CC(O)Cn1c2ccccc2c2ccccc21` (stereo not drawn), the Potency was 11.2 µM (active).
`COc1ccc(NC(=O)C(c2ccncc2)n2c(=O)c(-c3cc4ccccc4[nH]3)nc3ccccc32)cc1` (stereo not drawn): the Potency was 17.8 µM (active).
In the case of `O=C1CC(c2cccc(Br)c2)C2=C(CCCC2=O)N1` (stereo not drawn), the “growth rescue (activation)” value was 5.37%.
As for `CCOC(=O)C1CCCN(CC(=O)Nc2cc(C)c3c(=O)oc4ccccc4c3n2)C1` (stereo not drawn), the “growth rescue (activation)” value was 12.8%.
With `Cc1nnc(C)n1-c1ccc(C(=O)Nc2cccc(Br)c2)cc1`, the “growth rescue (activation)” value was 3.68%.
Same read-out and setting: the figure for `COC(=O)c1scc(-c2ccc(C)cc2)c1S(=O)(=O)Nc1cc(Cl)c(OC)cc1OC` is 8.06%; for `Cc1ccc2nc(COc3ccc(NC(=O)COc4ccccc4F)cc3)cc(=O)n2c1` it is -13.1%.
As for `COc1ccc(-c2nc3ccccc3o2)cc1NC(=O)c1cc([N+](=O)[O-])ccc1N1CCOCC1`, the “growth rescue (activation)” value was 13.1%.
The same measure, in the same setting: the figure for `COc1ccccc1CN1CCC(CNC(=O)c2cnn(-c3ccccc3Cl)c2C2CCN(C(=O)OC(C)(C)C)CC2)CC1` is 23.3%; for `O=S(=O)(Cc1ccc(Cl)cc1Cl)c1ccc(Cl)cc1` it is -14.4%.
Turning to `CC(C)C1Cc2[nH][nH]c(=O)c2C(c2ccc(Cl)cc2)O1` (stereo not drawn), the Potency was 20 µM (active).
Take `Cc1ccc(NC(=O)c2cn3c4c(ccc(Cl)c4c2=O)OC(C)C3)cc1C` (stereo not drawn): the “growth rescue (activation)” value is 8.62%.
Still for that read-out and setting: the figure for `CCOC(=O)C1CCCN(C(=O)c2ccc3c(c2)sc2nc(-c4ccc(CC)cc4)cn23)C1` (stereo not drawn) is 19.4%; for `O=C1CN(C(=O)Nc2ccccc2C(F)(F)F)C(c2ccccc2)c2c(sc3c2CCCC3)N1` (stereo not drawn) it is 24.1%.
Regarding `COc1ccccc1N1CCN(C(CNC(=O)C(=O)NCc2ccc(C)cc2)c2cccnc2)CC1` (stereo not drawn), the “growth rescue (activation)” value was 7.84%.
As for `CCCCNc1c(-c2cccc(Sc3ccc(OC)cc3)c2)nc2ccccn12`, the “growth rescue (activation)” value was -91.7%.
As for `COc1cccc(C(=O)NCc2ccc3c(c2)CCN3C(=O)c2ccncc2)c1`, the “growth rescue (activation)” value was 28.9%.
Same read-out and setting: the figure for `COc1ccc(CCNC(=O)C(=O)NCC(c2ccco2)S(=O)(=O)c2cccs2)cc1OC` (stereo not drawn) is 21.8%; for `Cc1ccc(C)c(Cn2c(C(=O)O)c(CNCc3cccs3)c3ccccc32)c1` it is 15.9%.
On the same count and under the same terms, with `Cn1cc(S(=O)(=O)NC(c2ccccc2)c2ccccc2)c(=O)n(C)c1=O` the figure was -11.6%.
Turning to `CCOc1ccc(N(CC)C(=O)c2cc3c(=O)oc4ccccc4c3s2)cc1`, the “growth rescue (activation)” value was 6.24%.
As to `CCN1CCN(C2CCCCC2NS(=O)(=O)c2ccc(Cl)cc2)CC1` (stereo not drawn), the “growth rescue (activation)” value was 17.9%.
As to `COc1cc(C(O)c2nc(-c3cnn(C)c3)cs2)ccc1F` (stereo not drawn), the “growth rescue (activation)” value is 0%.
The same measure, in the same setting: with `Cc1c(Br)ccc(NC(=O)COc2ccccc2C(N)=O)c1C` the figure was 10.9% [at 9.22 µM]; with `COc1ccc(C(C(=O)NCc2ccccc2)n2c(=O)c(-c3ccccc3)nc3ccccc32)cc1` (stereo not drawn), 25.1%.
Same read-out and setting: the figure for `CCc1cc2c(cc3c(=O)n(CC(=O)NCc4cccc(Cl)c4)nc(CC)n32)s1` is 20.3%.
The same measure, in the same setting: with `COc1cc(OC)c(OC)cc1CN1CCN(C(=O)c2cccc3ccccc23)CC1` the figure was -19.7%.
With `Cc1cc([N+](=O)[O-])c(NC2CCCCC2)c([N+](=O)[O-])c1`, the Potency is 35.5 µM (active).
As to `C=CCn1c(-c2sc(-c3ccccc3)nc2C)n[nH]c1=S`, the Potency is 35.5 µM (active).
`CC(=O)c1nc2ccccc2n1Cc1ccccc1`: the Potency is 11.2 µM (active).
`CCOC(=O)c1ccc(NC(=O)CC2C(=O)N(c3ccccc3)C(=O)N2Cc2cccs2)cc1` (stereo not drawn): the “growth rescue (activation)” value was 11.2%.
The same measure, in the same setting: with `CCOC(=O)c1ccc(N2C(=O)CC(N3CCN(C(=O)c4ccccc4)CC3)C2=O)cc1` (stereo not drawn) the figure was 10.1%; with `O=C(CC(NCc1cccnc1)C(=O)O)Nc1ccc(O)cc1` (stereo not drawn), 0.784%.
`COC(=O)c1c(-c2ccc(C)cc2)csc1N`: the Potency was 12.6 µM (active).
Take `COCCNc1nc(-c2ccccc2)nc2c1oc1ccccc12`: the Potency was 12.6 µM (active).
On to `CC(=O)Oc1ccc(N(C(C)=O)S(=O)(=O)c2ccc3ccccc3c2)cc1Br`, for which the Potency is 12.6 µM (active).
As to `COc1cccc(C(=O)NCC(=O)OCc2cc(=O)n3ccsc3n2)c1`, the “growth rescue (activation)” value was 3.19%.
In the case of `CCOc1cc(/C=N/Nc2cc(C)nc3ccc(C)cc23)ccc1O`, the Potency is 15.8 µM (active).
Turning to `Cc1cc(C)cc(OC(C)C(=O)Nc2nc3c(s2)CCCC3)c1` (stereo not drawn), the “growth rescue (activation)” value is 9.5%.
Consider `CC(C)Oc1cc(F)ccc1-c1cc(C(=O)Nc2ccc(F)cc2)[nH]n1`, for which the “growth rescue (activation)” value was 10.3%.
The same measure, in the same setting: the figure for `COc1cc(OC)c(NC(=O)c2nc(-c3ccncc3)no2)cc1Cl` is 5.65%.
The same measure, in the same setting: the figure for `COc1ccc(N2CCN(C(=O)C3CCCN(C(=O)c4cc5sccc5n4C)C3)CC2)cc1` (stereo not drawn) is 9.85%; for `COc1ccc(C)cc1-n1c(-c2ccc(C)cc2)cc2c1CC(C)(C)CC2=O` it is 6.79%; for `COc1cccc(Cn2c(CNS(=O)(=O)c3ccc(Cl)s3)nc3cccnc32)c1` it is 18.7%.
Still for that read-out and setting: the figure for `CCOc1ccc(C(=O)/C=C/c2cn(CC(O)CN3CCCCCC3)c3ccccc23)cc1` (stereo not drawn) is 6.38%.
Take `COc1ccc(C=C2CCC3C(CCCC34OCCO4)C2=O)cc1` (stereo not drawn): the “growth rescue (activation)” value was 0%.
As for `Cc1ccc(NC(=O)CSc2nc3c(c(=O)[nH]2)CN(Cc2ccc4c(c2)OCO4)CC3)cc1C`, the “growth rescue (activation)” value is -5.01%.
Take `COc1cc(NC(=O)c2cc([N+](=O)[O-])ccc2Br)ccc1NC(=O)c1ccco1`: the Potency is 10 µM (active).
For `O=C(N/N=C\C1CC=CCC1)c1ccc(Br)o1` (stereo not drawn), the “growth rescue (activation)” value was 11.6%.
On the same count and under the same terms, with `Cc1cccc(C(=O)N2CCc3cc(CNC(=O)Cc4ccc(F)cc4)ccc32)c1` the figure was 20.6%; with `CCOc1ccc(Nc2c(S(=O)(=O)c3ccccc3)cnc3ccccc23)cc1`, 21.1%.
As for `Cc1cc(C)cc(-n2c(SCC(=O)NCC3CCCO3)nc3c([nH]c4ccccc43)c2=O)c1` (stereo not drawn), the “growth rescue (activation)” value is 0%.
The same measure, in the same setting: the figure for `COC(C[C@@H]1O[C@@H]1C(=O)[C@H](C)OCc1ccccc1)OC` is 13%.
Same read-out and setting: the figure for `O=C(NCCCN1CCN(c2cccc(Cl)c2)CC1)c1nnc(Cc2ccc(F)cc2Cl)o1` is 14.6%.
Still for that read-out and setting: with `CC(C)Cn1c(C2CC(=O)N(c3ccccc3Cl)C2)nc2ccccc21` (stereo not drawn) the figure was 25.5%; with `Cc1cc(NC(=O)CSc2nccn2-c2ccc([N+](=O)[O-])cc2)no1`, 20.5%.
On to `Cc1cccc(Nc2nc(-c3ccccc3)cs2)n1`, for which the Potency was 14.1 µM (active).
Regarding `Cc1ccc(-c2nn3c(=O)cc(CN4CCN(S(=O)(=O)c5ccc(Cl)cc5)CC4)nc3s2)cc1`, the “growth rescue (activation)” value is 9.9%.
